This note sets out measurements from article PMC6919601, “Identification of Plasmodium dipeptidyl aminopeptidase allosteric inhibitors by high throughput screening” (PLoS ONE, 2019).

The campaign covered roughly 110,000 compounds. About 230 (0.21%) showed an effect of 50% or more. Many of the other results were omitted from the sample, so strong results are more common in it than they were.
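Note: 30 min substrate incubation versus DMSO and 10 µM JCP410 controls.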

In this test the target is DPAP1 (Plasmodium falciparum, UniProt Q8IIJ9). The test can be described thus: primary screen, percent inhibition; read by cleavage of a fluorogenic dipeptide substrate; higher = more effect of the substance. Also on record: species or system P. falciparum D10 trophozoite lysates; single well.
DPAP1, sequence (Q8IIJ9 whole entry, looked up): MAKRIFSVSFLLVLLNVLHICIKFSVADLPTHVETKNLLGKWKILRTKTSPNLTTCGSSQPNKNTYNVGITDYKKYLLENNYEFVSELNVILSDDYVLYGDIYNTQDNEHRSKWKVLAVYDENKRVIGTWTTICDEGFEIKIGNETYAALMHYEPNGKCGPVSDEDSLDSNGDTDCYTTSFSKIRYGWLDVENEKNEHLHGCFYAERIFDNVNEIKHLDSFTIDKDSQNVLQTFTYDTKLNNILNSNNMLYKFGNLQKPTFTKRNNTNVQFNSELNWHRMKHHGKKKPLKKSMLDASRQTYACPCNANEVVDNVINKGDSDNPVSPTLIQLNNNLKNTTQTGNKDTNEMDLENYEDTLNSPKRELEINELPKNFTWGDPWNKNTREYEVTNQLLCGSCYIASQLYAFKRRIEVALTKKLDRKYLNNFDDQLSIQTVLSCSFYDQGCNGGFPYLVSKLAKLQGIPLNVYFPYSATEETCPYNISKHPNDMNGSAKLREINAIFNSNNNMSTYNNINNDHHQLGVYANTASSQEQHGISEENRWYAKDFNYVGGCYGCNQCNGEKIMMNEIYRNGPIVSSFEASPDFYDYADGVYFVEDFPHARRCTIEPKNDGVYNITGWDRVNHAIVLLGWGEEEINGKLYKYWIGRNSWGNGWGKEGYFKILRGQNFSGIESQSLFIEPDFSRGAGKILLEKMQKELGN
Regarding `CN(CCNC(=O)c1noc2c1COc1ccccc1-2)C1CCCCC1`, the “% Inhibition @ 10 uM” value is listed as 2.73%. Turning to `Cn1cnc(S(=O)(=O)Nc2nnc(S)s2)c1`, the “% Inhibition @ 10 uM” value amounted to 95.5%. For the molecule `COc1cc(C2c3c(-c4ccccc4O)n[nH]c3C(=O)N2Cc2ccco2)ccc1O` (stereo not shown), the “% Inhibition @ 10 uM” value was -3.12%. Regarding `O=C1N=C(N2CCN(Cc3ccccc3)CC2)S/C1=C\c1cccc(O)c1`, the “% Inhibition @ 10 uM” value was 51%.

Consider `CCCCCc1nc(N)c(C#N)c(-c2ccccc2)c1CCCC`, for which the “% Inhibition @ 10 uM” value is -5.9%. For `C(=C\c1ccccc1)/CN1CCN(CCc2ccccc2)CC1`, the “% Inhibition @ 10 uM” value was 1.74%. For `c1ccc(C(CCNC2CN3CCC2CC3)c2ccccc2)cc1` (stereo not shown), the “% Inhibition @ 10 uM” value is listed as -0.0908%. On to `Cc1ccc2nc3c(O)n(C)cnc-3c2c1`, for which the “% Inhibition @ 10 uM” value is reported as 5.06%. On to `O=C(CCNS(=O)(=O)c1ccc2nc(O)ccc2c1)NC1CCCc2ccccc21` (stereo not shown), for which the “% Inhibition @ 10 uM” value was -2.26%. As to `Cc1cc(-c2ccc(O)cc2)nc2ccc3ccccc3c12`, the “% Inhibition @ 10 uM” value is -1.97%. Under `N#Cc1c(C(F)(F)F)cc(-c2cccs2)nc1SCC(=O)Nc1ccc(C(N)=O)cc1` stands -7.55%; under `COc1ccc(C2CC(=O)N3CN(Cc4cccnc4)CSC3=C2C#N)cc1` (stereo not shown), 46.3%. Consider `CCOc1ccc(CC(=O)Nc2sc3c(c2C(N)=O)CCCC3)cc1OCC`, for which the “% Inhibition @ 10 uM” value amounted to -13.5%.

In the case of `Sc1nnc2c(n1)[nH]c1ccccc12`, the “% Inhibition @ 10 uM” value is listed as 38%. The same measure for `COc1cccc2cc(-c3cn(-c4cccc(C)c4)c(S)n3)c(=O)oc12`: 20.1%.

As for `CC(NC(=O)c1ccc(Br)cc1)C1COc2ccccc2O1` (stereo not shown), the “% Inhibition @ 10 uM” value was 3.24%. Consider `COCCNC(=O)CSc1[nH]c(-c2cccc(OC)c2)nc1-c1ccccc1`, for which the “% Inhibition @ 10 uM” value is on record as 0.163%. With `CCOc1ccc(-c2cn3ncsc3n2)cc1`, the “% Inhibition @ 10 uM” value worked out at 2.41%. On to `COc1ccc(S(=O)(=O)N2CCSC2c2ccccc2Cl)cc1` (stereo not shown), for which the “% Inhibition @ 10 uM” value came out at 68.6%. Under `COc1ccc(S(=O)(=O)Nc2cccc(C(C)=O)c2)cc1` stands -1.92%. Regarding `CCCc1nc(N)c(C#N)c(-c2ccccc2)c1CC`, the “% Inhibition @ 10 uM” value is listed as -0.631%.

Consider `Cc1ccc(CNC(=O)c2nn(C)c3c2CSc2ccccc2-3)cc1`, for which the “% Inhibition @ 10 uM” value is 51.6%. Consider `CCCNC(=O)c1cc2n(n1)C(C(F)(F)F)CC(c1ccc(Br)cc1)N2` (stereo not shown), for which the “% Inhibition @ 10 uM” value is -0.67%. Regarding `CCCNS(=O)(=O)c1cc(-c2cc(C)no2)ccc1OC`, the “% Inhibition @ 10 uM” value is given as -8.89%. Turning to `Cc1ccc(NC(=O)C(CC(C)C)N2Cc3ccccc3C2=O)nc1` (stereo not shown), the “% Inhibition @ 10 uM” value is listed as -0.234%. Turning to `CCn1c(C)cc(/C=C2/NC(=O)N(c3ccccc3)C2=O)c1C`, the “% Inhibition @ 10 uM” value worked out at -2.19%.

Consider `CCOc1ccc(C2CC(=O)N3CN(CCc4ccccc4)CSC3=C2C#N)cc1` (stereo not shown), for which the “% Inhibition @ 10 uM” value is listed as 71.1%.

On to `CCCCCCSc1nnc2c(n1)[nH]c1ccccc12`, for which the “% Inhibition @ 10 uM” value is recorded as -2.35%. With `O=C(NCc1ccc2c(c1)OCO2)c1cc(-c2ccccc2F)no1`, the “% Inhibition @ 10 uM” value turned out to be -2.07%. Consider `CC(C)(C)c1ccc(C(CC(=O)O)NS(=O)(=O)Cc2ccccc2)cc1` (stereo not shown), for which the “% Inhibition @ 10 uM” value was 2.72%. As to `CC(C)(C)c1cc(-c2ccco2)c(C#N)c(S)n1`, the “% Inhibition @ 10 uM” value is reported as 20.6%. `CC1=CC2=NC(=O)/C(=C\c3ccc(-c4ccccc4Cl)o3)C(=N)N2O1`: the “% Inhibition @ 10 uM” value is on record as -1.65%. For `Cc1ccc(C2CC(=O)N3CN(C4CCCCC4)CSC3=C2C#N)cc1` (stereo not shown), the “% Inhibition @ 10 uM” value was 25.9%. Take `c1ccc(-c2csc(NCc3ccco3)n2)cc1`: the “% Inhibition @ 10 uM” value was -0.178%. Consider `Cc1nc(NC(=O)c2ccccc2Cl)ccc1Br`, for which the “% Inhibition @ 10 uM” value is -2.67%. For the molecule `O=C(NCC1CCCO1)C1CCC(CNS(=O)(=O)c2cccc3nsnc23)CC1` (stereo not shown), the “% Inhibition @ 10 uM” value was 4.54%.

With `Cc1cc(C(F)(F)F)c(C#N)c(S)n1`, the “% Inhibition @ 10 uM” value worked out at 82.2%. In the case of `CC(=O)ONc1ccc(NC=C2C(=O)N(C)C(=O)N(C)C2=O)cc1`, the “% Inhibition @ 10 uM” value was 8.6%.

As for `COc1ccccc1-c1c(C)c(CC(C)C)nc(N)c1C#N`, the “% Inhibition @ 10 uM” value is given as 0.5%. On to `COc1ccc(C(=O)NCc2nnc(SCC(=O)NCC3CCCO3)o2)cc1` (stereo not shown), for which the “% Inhibition @ 10 uM” value amounted to 8.26%. `COc1ccc(C(=O)N2c3ccccc3C(C)(c3ccccc3)CC2(C)C)cc1` (stereo not shown): the “% Inhibition @ 10 uM” value stood at -2%. For `CC(C)Oc1ccc(-c2cc(C(=O)NCCCN3CCOCC3)c3ccccc3n2)cc1`, the “% Inhibition @ 10 uM” value was -12.3%. The same measure for `CS(=O)(=O)N(CC(=O)Nc1ccc2c(c1)OCCO2)c1cccc(F)c1`: 69.8%; for `Nc1nnc(-c2ccc([N+](=O)[O-])cc2)s1`: -0.0369%; for `COc1ccc2nc(C)n3c4ccccc4c(NC(C)=O)c3c2c1`: 2.4%. `O=C(O)c1cc2n(n1)C(C(F)(F)F)CC(c1ccccc1)N2` (stereo not shown): the “% Inhibition @ 10 uM” value is -1.32%. Turning to `Cc1nc2ccc(Cl)cc2c2c(N)c3ccccc3n12`, the “% Inhibition @ 10 uM” value was 66%.

`N#CC1=C2SCN(CCc3ccccc3)CN2C(=O)CC1c1cccs1` (stereo not shown): the “% Inhibition @ 10 uM” value came out at 42.6%.

For the molecule `COc1cc(-c2nnc3sc(-c4ccc(C(C)(C)C)cc4)nn23)cc(OC)c1OC`, the “% Inhibition @ 10 uM” value is 2.89%. For `Cc1ccc2[nH]c3nc(S)nnc3c2c1`, the “% Inhibition @ 10 uM” value was 12.4%. The same measure for `CCSc1c(S)cnn(-c2ccccc2)c1=O`: 1.7%; for `COc1ccc(C2CC(=O)N3CN(CCCc4ccccc4)CSC3=C2C#N)cc1OC` (stereo not shown): 30.5%. On to `CCOC(=O)/C=C(\C)N1N=C2c3ccc(OC)cc3CCC2C1c1cccc(F)c1` (stereo not shown), for which the “% Inhibition @ 10 uM” value stood at 73.1%.

In the case of `CCC(C)NC(=O)c1ccccc1NS(=O)(=O)c1ccc(NC(C)=O)cc1` (stereo not shown), the “% Inhibition @ 10 uM” value stood at -0.872%. On to `COc1ccc(N(C(C)C(=O)Nc2ccc(C(C)C)cc2)S(C)(=O)=O)cc1` (stereo not shown), for which the “% Inhibition @ 10 uM” value turned out to be -1.57%. As to `O=C(CN1CCCC1)Nc1c2c(nc3ccccc13)N(c1ccccc1)CC2`, the “% Inhibition @ 10 uM” value is given as 0.144%. Consider `COc1ccc(C2CC(=O)N3CN(C(C)c4ccccc4)CSC3=C2C#N)cc1OC` (stereo not shown), for which the “% Inhibition @ 10 uM” value is 28%. As to `CCCCN(C)CCNC(=O)c1cc2cc3cc(OC)ccc3nc2s1`, the “% Inhibition @ 10 uM” value is recorded as 83.9%.

`Cc1ccc(C2C(C#N)=C(N)SC(N)=C2C#N)s1`: the “% Inhibition @ 10 uM” value came out at 55.8%.

On to `O=C(Nc1cccc(Cl)c1)N1CCC(Cc2ccccc2)CC1`, for which the “% Inhibition @ 10 uM” value is given as 0.727%. With `COc1ccc2ccccc2c1C1CC(=O)N2CN(Cc3ccccc3)CSC2=C1C#N` (stereo not shown), the “% Inhibition @ 10 uM” value turned out to be 35.8%. Turning to `COc1ccc(C2=CC(c3ccc(F)c(Br)c3)n3nnnc3N2)cc1` (stereo not shown), the “% Inhibition @ 10 uM” value was found to be 1.73%.

Regarding `N#Cc1c(-c2ccccc2)cc(C(F)(F)F)nc1S`, the “% Inhibition @ 10 uM” value is listed as 76.9%. In the case of `O=c1[nH]c2sc3c(c2c(=O)n1-c1ccc(Cl)c(Cl)c1)CCC3`, the “% Inhibition @ 10 uM” value is reported as -2.48%.

Consider `Cc1nc2c(c(C)nn2-c2ccccc2)c(C)c1CCC(=O)NCCC(C)C`, for which the “% Inhibition @ 10 uM” value was 2.57%. As for `Cn1cc(CC(=O)NCc2ccc(F)cc2)c2ccccc21`, the “% Inhibition @ 10 uM” value was -4.76%. `Cn1nc(C(=O)NCc2ccco2)c2c1-c1ccccc1SC2`: the “% Inhibition @ 10 uM” value is reported as 30.8%. Under `Cc1ccc(S(=O)(=O)N(CC(=O)NC2CC3CCC2C3)c2ccc(Cl)cc2)cc1` (stereo not shown) stands -0.695%. With `Cc1ccc(S(=O)(=O)N2CCCC2)cc1S(=O)(=O)N1CCCC1`, the “% Inhibition @ 10 uM” value is 1.52%.

Take `Cc1nc2scc(C)n2c(=O)c1S(=O)(=O)NC1CCCCCCC1`: the “% Inhibition @ 10 uM” value was 72.2%. Take `Cc1cc(C)c(S(=O)(=O)N2CCN(c3ccc(F)cc3)CC2)c(C)c1`: the “% Inhibition @ 10 uM” value is reported as -6.86%. For the molecule `CC(=O)Nc1ccc(Nc2nc(-c3c(C)nc4cc(C)ccn34)cs2)cc1`, the “% Inhibition @ 10 uM” value is 25.6%.

For `CCOC(=O)/C=C(\C)N1N=C2c3cc(OC)ccc3CCC2C1c1ccc(F)cc1` (stereo not shown), the “% Inhibition @ 10 uM” value was 6.33%.
